This passage reports Potency results from ChEMBL document CHEMBL1201862, “PubChem BioAssay data set” (2004).

Each structure is given as a SMILES string. About 2,100 (0.53%) of roughly 400,000 compounds were called active. Not shown: some 14% with an inconclusive outcome. The rule behind the calls is not given here. The full list was thinned out, with actives kept by preference.

Chain of Ataxin-2 (Homo sapiens) (Q99700 whole entry): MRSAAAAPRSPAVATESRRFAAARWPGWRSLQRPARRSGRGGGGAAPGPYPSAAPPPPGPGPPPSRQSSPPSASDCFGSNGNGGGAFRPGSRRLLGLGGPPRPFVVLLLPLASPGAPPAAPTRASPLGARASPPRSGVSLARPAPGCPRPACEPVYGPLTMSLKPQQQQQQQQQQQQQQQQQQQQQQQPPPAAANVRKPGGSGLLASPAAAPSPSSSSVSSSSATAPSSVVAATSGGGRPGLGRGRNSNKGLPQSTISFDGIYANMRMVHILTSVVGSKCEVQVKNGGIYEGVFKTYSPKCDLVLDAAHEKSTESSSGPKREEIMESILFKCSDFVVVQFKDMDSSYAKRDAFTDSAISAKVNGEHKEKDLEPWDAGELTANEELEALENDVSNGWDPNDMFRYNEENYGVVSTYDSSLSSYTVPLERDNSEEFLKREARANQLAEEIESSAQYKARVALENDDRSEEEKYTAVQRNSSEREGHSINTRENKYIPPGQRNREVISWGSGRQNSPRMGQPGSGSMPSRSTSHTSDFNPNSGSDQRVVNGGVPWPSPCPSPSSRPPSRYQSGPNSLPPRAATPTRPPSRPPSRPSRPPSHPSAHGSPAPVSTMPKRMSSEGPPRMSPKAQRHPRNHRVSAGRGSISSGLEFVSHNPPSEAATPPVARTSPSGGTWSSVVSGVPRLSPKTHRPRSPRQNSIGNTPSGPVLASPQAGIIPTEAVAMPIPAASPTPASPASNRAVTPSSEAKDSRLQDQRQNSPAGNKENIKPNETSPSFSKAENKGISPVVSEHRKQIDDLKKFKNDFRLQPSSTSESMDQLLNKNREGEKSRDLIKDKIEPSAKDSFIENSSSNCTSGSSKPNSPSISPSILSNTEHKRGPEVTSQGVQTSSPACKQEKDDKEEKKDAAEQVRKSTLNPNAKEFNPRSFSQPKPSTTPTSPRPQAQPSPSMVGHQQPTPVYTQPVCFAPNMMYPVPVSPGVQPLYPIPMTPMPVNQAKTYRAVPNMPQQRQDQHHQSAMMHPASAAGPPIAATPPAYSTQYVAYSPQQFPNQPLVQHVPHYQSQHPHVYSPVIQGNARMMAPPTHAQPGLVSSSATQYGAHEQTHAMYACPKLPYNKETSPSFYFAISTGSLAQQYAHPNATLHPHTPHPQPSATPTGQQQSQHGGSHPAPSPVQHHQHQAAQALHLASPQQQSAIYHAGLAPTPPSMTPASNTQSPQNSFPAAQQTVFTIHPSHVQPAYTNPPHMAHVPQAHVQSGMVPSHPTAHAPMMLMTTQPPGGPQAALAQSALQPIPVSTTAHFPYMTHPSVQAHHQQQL

The experiment addresses Ataxin-2 (Homo sapiens) (UniProt Q99700). In words: qHTS for Inhibitors of ATXN expression. It counts as functional. A general note: qHTS replaces the single test concentration by a dilution series.
Consider `Cc1c(Cl)cccc1NC(=O)CN1CCN(CCNC=C2C(=O)CC(c3ccccc3)CC2=O)CC1` (stereo unspecified), for which the Potency result is “inactive”.

As to `CCCn1c(N)c(C(=O)CSc2nc3ccccc3s2)c(=O)[nH]c1=O`, the Potency result was “inactive”.

As for `Cc1cc2oc(=O)cc(CN3CCOCC3)c2cc1Cl`, the Potency entry was “inactive”.

On to `CCCCC[C@@H](C)N1C[C@H](COCc2ccccc2)Oc2cc(N3CCC[C@@H]3CO)ccc2S1(=O)=O`, for which the Potency was 39.8 µM (active).

`N=c1c(C(=O)NCC2CCCO2)cc2c(=O)n3ccccc3nc2n1Cc1cccnc1` (stereo unspecified): the Potency result is “inactive”.

As for `COc1ccccc1/C=C/CN1CCC(CO)(Cc2ccccc2)CC1`, the Potency result was “inactive”.

Take `Cc1cccc(Nc2nc(-c3ccccc3)c(C(=O)Nc3cccnc3)s2)c1`: the Potency result was “inactive”.

In the case of `Cc1ccc2[nH]c(/C(C#N)=C/c3ccc(-c4ccccc4C(=O)O)o3)nc2c1`, the Potency result is “inactive”.

Take `CCOC(=O)C1CCN(C(=O)c2ccc(CNS(=O)(=O)c3ccc(OC)cc3)cc2)CC1`: the Potency result was “inactive”.

As to `Cc1ccc(C)c(Sc2ccc(S(=O)(=O)Nc3ccc(C(=O)O)cc3)cc2)c1`, the Potency entry is “inactive”.

On to `CCN(CC(=O)Nc1cc(Cl)ccc1C)C(=O)C1CCCCC1`, for which the Potency entry was “inactive”.

On to `COc1ccc(S(=O)(=O)N2CCN(Cc3cc(OC)c(OC)cc3OC)CC2)cc1`, for which the Potency result was “inactive”.

As for `CCOc1cc(Br)c(/C=C2/C(=O)N(C)C(=S)N2CC(=O)OC)cc1OC`, the Potency entry is “inactive”.

As for `Cc1ccc(-c2[nH]ncc2/C=N/n2c(COc3ccccc3C)nc3ccccc3c2=O)cc1`, the Potency was 15.8 µM (active).

Turning to `Cc1ccccc1NC(=O)c1cc(S(=O)(=O)N2CCCCC2)ccc1N1CCOCC1`, the Potency entry was “inactive”.

In the case of `CCOC(=O)N1CCN(S(=O)(=O)N2CCCC(C(=O)NCCc3ccc(Cl)cc3)C2)CC1` (stereo unspecified), the Potency result was “inactive”.

For `Cc1csc2ncc(C(=O)N3CCc4ccccc43)c(=O)n12`, the Potency result is “inactive”.

On to `N#C/C(=C\Nc1ccc2c[nH]nc2c1)c1nc(-c2ccc(Cl)cc2)cs1`, for which the Potency result is “inactive”.

`COc1ccc(OCc2nc3ccccc3n2C(C)C)cc1`: the Potency result was “inactive”.

On to `O=C(c1ccc(-n2c(SCc3cc(F)ccc3F)nc3ccccc3c2=O)cc1)N1CCOCC1`, for which the Potency entry is “inactive”.

Turning to `CCOc1ccc(C(=O)COC(=O)Cn2[nH]c(=O)c3ccccc3c2=O)cc1`, the Potency result is “inactive”.

As to `Cc1cccn2c(=O)c3cc(C#N)/c(=N\C(=O)c4cccs4)n(CCCOC(C)C)c3nc12`, the Potency entry was “inactive”.

Consider `Cc1cccc(-n2c(=O)c(C#N)cc3c(=O)n4ccccc4nc32)c1`, for which the Potency entry was “inactive”.

Take `CCc1ccc([C@@H]2CC=C(C(=O)O)[C@H](c3ccc(C(C)(C)C)cc3)N2S(=O)(=O)c2ccc(C)cc2)cc1`: the Potency was 35.5 µM (active).

`COc1cc(OC)nc(-n2ncc(Br)c(Br)c2=O)n1`: the Potency is 10.6 µM (active).

Regarding `Cc1cc(C(=O)NNc2c(Cl)cccc2Cl)no1`, the Potency result was “inactive”.

`C=CCn1cc(/C=C/c2cc[n+](C)cc2)c2ccccc21`: the Potency entry is “inactive”.

As for `CCN1C/C(=C\c2cc(OC)c(OC)c(OC)c2)C2=NN(c3ccccc3)C(c3cc(OC)c(OC)c(OC)c3)C2C1` (stereo unspecified), the Potency entry is “inactive”.

As for `COc1ccc(C[C@H]2CN3C(=NC[C@@H]3C(C)C)N2CCNC(=O)c2ccc(C)c(Br)c2)cc1`, the Potency was 20 µM (active).

Turning to `CCOc1ccc(C(=O)C2CCN(C(=O)c3ccc([N+](=O)[O-])cc3)CC2)cc1`, the Potency result was “inactive”.

Turning to `CCCOc1ccc(N2CC(C(=O)NCCc3ccc(OC)c(OC)c3)CC2=O)cc1` (stereo unspecified), the Potency result was “inactive”.

On to `O=C(NCCc1csc(-c2cccnc2)n1)c1ccc(Br)o1`, for which the Potency entry was “inactive”.

As for `CC(=O)Nc1cc(OC(C)=O)c2nonc2c1OC(C)=O`, the Potency is 39.8 µM (active).

In the case of `COc1ccccc1Cc1c(-c2ccc(OC)c(OC)c2)nc2ccc(Cl)cn12`, the Potency was 39.8 µM (active).

On to `O=C(O)c1ccc(Nc2nc(-c3cc4ccccc4oc3=O)cs2)cc1O`, for which the Potency result is “inactive”.

As for `O=C(Nc1ccc2nc(-c3ccco3)c(-c3ccco3)nc2c1)N1CCCCCC1`, the Potency entry was “inactive”.

In the case of `Cc1ccc(C)c(CSc2cn(CCNC(=O)c3cccs3)c3ccccc23)c1`, the Potency is 31.6 µM (active).

For the compound `Cc1ccc2oc3c(c(=O)c2c1)C(c1ccc(O)cc1)N(CCCN(C)C)C3=O` (stereo unspecified), the Potency entry was “inactive”.

For the compound `O=C(C[C@H]1C[C@H](C(=O)N2CCOCC2)[C@@]2(CCC3CCCC3)c3[nH]c4cc(-c5ccco5)ccc4c3CCN2C1=O)NCCc1ccccn1`, the Potency is 35.5 µM (active).

As for `CC1=C(C(=O)N(C(C)C)C(C)C)CC(CC(=O)NCc2cccc3ccccc23)C(=O)N1CCC1=CCCCC1` (stereo unspecified), the Potency is 39.8 µM (active).

For `COc1ccc(C(=O)C(CN2CCCC2)c2ccccc2)cc1` (stereo unspecified), the Potency was 28.2 µM (active).

As for `C=CCn1/c(=N/C(=O)c2sc3ccccc3c2Cl)sc2cc(S(N)(=O)=O)ccc21`, the Potency was 12.6 µM (active).

Turning to `Nc1c(C(=O)Nc2ccccc2F)sc2nc(-c3cccnc3)ccc12`, the Potency result was “inactive”.

On to `COc1ccc(S(=O)(=O)N(C)C[C@H]2Oc3c(NC(=O)Nc4ccc(C(F)(F)F)cc4)cccc3C(=O)N([C@H](C)CO)C[C@@H]2C)cc1`, for which the Potency is 22.4 µM (active).

For the compound `CCOC(=O)c1c(NC(=O)c2ccc(S(=O)(=O)N3CCCC(C)C3)cc2)sc2c1CC(C)(C)NC2(C)C` (stereo unspecified), the Potency entry was “inactive”.

Regarding `Cc1cc(C)c(OCCCCNCc2ccccc2)c(Cl)c1`, the Potency is 39.8 µM (active).

Regarding `COc1ccc(-c2cc(C(F)(F)F)n3nc(-c4ccccc4)cc3n2)cc1OC`, the Potency entry was “inactive”.

On to `O=C1/C(=C/Nc2nnc(CCCO)[nH]2)c2ccccc2C(=O)N1c1ccccc1Cl`, for which the Potency result is “inactive”.

Turning to `CC(=O)c1ccc(/C=C/c2nc3ccccc3n2C)o1`, the Potency result was “inactive”.

Turning to `CCOC(=O)COc1nc(-c2ccco2)cc(-c2ccco2)c1C#N`, the Potency result was “inactive”.

Turning to `COc1ccccc1CCC(=O)NNC(=O)Cn1nc(C)cc1C`, the Potency result is “inactive”.

As to `Cc1ccc(C(=O)N/C(=C\c2ccc(Br)cc2)c2n[nH]c(S)n2)cc1`, the Potency was 25.1 µM (active).

Take `NC1=NC[C@H](c2ccccc2)N1CCc1cc(C(F)(F)F)cc(C(F)(F)F)c1`: the Potency was 28.2 µM (active).

`O=C(Nc1ccc(Cl)cc1)Nc1cccc2nsnc12`: the Potency result is “inactive”.

Turning to `O=[N+]([O-])c1cc(/C=N/N=C(/Nc2ccccn2)c2ccccn2)ccc1O`, the Potency is 2.67 µM (active).

On to `COC(=O)C1=C(C)NC(=O)NC1c1ccc(N2CCC(c3ccccc3)=N2)cc1` (stereo unspecified), for which the Potency entry was “inactive”.

For the compound `O=C(Nc1ccc(N2CCOCC2)cc1)c1cccc(S(=O)(=O)N2CCCCCC2)c1`, the Potency result is “inactive”.

As for `CCc1ccc(OCCSc2nc3ccccc3n2CCC(=O)O)cc1`, the Potency entry is “inactive”.

As for `Nc1nc(O)cc(N=Nc2ccc(O)cc2)n1`, the Potency is 17.8 µM (active).

`CCc1cc2c(COC(=O)c3cccc(S(C)(=O)=O)c3)cc(=O)oc2cc1O`: the Potency result is “inactive”.

On to `CCC(=O)Nc1c(OC(=O)CC)ccc2c(C)cc(=O)oc12`, for which the Potency result was “inactive”.

`COc1ccc(OC)c(C(=O)NC2CCCc3c2cnn3-c2cc(C)cc(C)c2)c1` (stereo unspecified): the Potency entry was “inactive”.

Take `CC[C@]12c3[nH]c4ccccc4c3CCN1C(=O)C(CC(=O)NC/C=C(\C)CCC=C(C)C)C[C@@H]2C(=O)N1CCN(C(=O)c2ccco2)CC1` (stereo partly specified): the Potency was 31.6 µM (active).

Regarding `OC(c1ccccc1)(c1nc(-c2cc(F)cc(F)c2)cs1)C(F)(F)F` (stereo unspecified), the Potency was 35.5 µM (active).

In the case of `Cc1ccc(CNC(=O)CN(C)S(=O)(=O)c2ccc(F)cc2)cc1`, the Potency result is “inactive”.

As to `Cc1cccc(N/N=C(\C=O)C(=O)c2ccc(Br)cc2)c1`, the Potency was 31.6 µM (active).

With `CN1C(=O)c2cccc(NCCCN3C(=O)c4ccccc4C3=O)c2C1=O`, the Potency entry was “inactive”.

As to `CCn1c(=O)cc(OCC(=O)N2CCN(c3ccc(C)cc3)C(C)C2)c2ccccc21` (stereo unspecified), the Potency is 28.2 µM (active).

In the case of `CCCCCCCCOC(=O)c1cc([N+](=O)[O-])c(Sc2[nH]cnc3ncnc2-3)c([N+](=O)[O-])c1`, the Potency was 22.4 µM (active).

For `CCCCCCOc1ccc(/C=c2\s/c(=C(/C#N)C(=O)NCc3ccco3)n(-c3ccccc3)c2=O)cc1`, the Potency entry is “inactive”.

Consider `CC1CCc2nc(/C(C#N)=C/c3cccnc3)sc2C1` (stereo unspecified), for which the Potency entry was “inactive”.

As to `CC(C)=Cc1c(O)n2ccccc2nc1=O`, the Potency entry was “inactive”.

Take `CCCCc1c(-c2ccccc2Br)ncn1CCc1ccccc1OC`: the Potency was 28.2 µM (active).

With `O=C(Nc1ccncc1)c1ccc2ccccc2c1`, the Potency entry is “inactive”.

For the compound `CCCN1CCN(c2ncnc3sc(C(=O)Nc4ccc(C(C)C)cc4)c(C)c23)CC1`, the Potency is 31.6 µM (active).

For `CC(C)(C)c1ccc(C(=O)CC(Sc2ccc(Cl)cc2)C(=O)O)cc1` (stereo unspecified), the Potency was 39.8 µM (active).

For `COc1ccc(C)cc1NC(=O)c1sc2ncnc(N3CCN(c4ccccn4)CC3)c2c1C`, the Potency entry was “inactive”.

In the case of `Cc1ccccc1/C=C/c1cc[n+](C)cc1`, the Potency entry was “inactive”.

With `COC(=O)c1c(NC(=O)c2ccc(S(=O)(=O)N(C)C3CCCCC3)cc2)sc2c1CCN(C)C2`, the Potency result is “inactive”.

For the compound `COc1ccccc1NC(=O)c1ccc(-n2ccnc2)c([N+](=O)[O-])c1`, the Potency entry was “inactive”.

Take `Nc1ccc2cc3ccccc3cc2c1`: the Potency entry is “inactive”.

`CCCCCn1c(N)c(C#N)c2nc3ccccc3nc21`: the Potency result was “inactive”.

As for `Cc1ccc2nc(N3CC(C)OC(C)C3)nc(-c3ccccc3)c2c1` (stereo unspecified), the Potency result is “inactive”.

In the case of `Cc1cc(N(CCO)CCO)ccc1C(c1ccc(N(CCO)CCO)cc1C)c1ccccc1Cl`, the Potency is 39.8 µM (active).

Consider `COc1ccc2oc(=O)c(-c3nnc(N)s3)cc2c1`, for which the Potency entry was “inactive”.

With `CC(=O)/C(=N\Nc1ccccc1)Oc1ccc(Br)cc1`, the Potency entry is “inactive”.

Consider `CCCCCc1cc(=O)oc2c(C(CCN3CCCC(C)C3)c3ccc4c(c3)OCO4)c(OC)cc(OC)c12` (stereo unspecified), for which the Potency is 35.5 µM (active).

Turning to `Cc1cc(C)nc(NS(=O)(=O)c2ccc(N/C=C\C(=O)c3cccs3)cc2)n1`, the Potency entry was “inactive”.

As for `Cc1ccnc(NC(=O)c2cc3c(=O)oc4ccc(C)cc4c3s2)c1`, the Potency was 20 µM (active).

Turning to `CCCN1CNc2c(c(=O)[nH]c(=S)n2CCc2ccccc2)C1`, the Potency result was “inactive”.

Turning to `CC1=NN2C(=N)/C(=C\c3cc(C)n(-c4cccc(C)c4)c3C)C(=O)N=C2S1`, the Potency result is “inactive”.

As for `COc1cccc(/C=C2/SC(=S)N(CC(=O)NNC(=O)c3ccccc3OC)C2=O)c1`, the Potency entry is “inactive”.

For `c1ccc(CN2CCC(Nc3nc(-c4cccs4)nc4ccccc34)CC2)cc1`, the Potency was 31.6 µM (active).

As for `N#Cc1c(N)n(-c2ccccc2)c(=O)c2cc([N+](=O)[O-])ccc12`, the Potency result is “inactive”.

In the case of `COc1ccccc1NS(=O)(=O)c1cccc(NC(=O)c2[nH]c(C)c(C(C)=O)c2C)c1`, the Potency entry was “inactive”.

Regarding `Cc1cc(-n2cnc(-c3cn(C)nc3C)n2)no1`, the Potency result is “inactive”.

As to `Cc1oc2c(c1C(=O)c1ccccc1)C(=O)C(=O)c1ccccc1-2`, the Potency is 3.98 µM (active).

Turning to `COc1ccccc1/C=C/C1(C(=O)NC2CCCC2)CC(=O)N1c1ccc(F)cc1` (stereo unspecified), the Potency is 14.1 µM (active).

Turning to `N#Cc1ccccc1Cn1cc(/C=C/[N+](=O)[O-])c2ccccc21`, the Potency was 29.9 µM (active).

Take `CN1CCN(c2ccc(Cl)cc2NC(=O)/C=C/c2ccc(F)cc2)CC1`: the Potency result was “inactive”.

Consider `CCOC(=O)c1cc2c(=O)n3ccccc3nc2n(Cc2ccco2)/c1=N\C(=O)c1ccc(F)cc1`, for which the Potency result is “inactive”.

With `COc1ccc(CN=C(Nc2ccccc2)SC2CC(=O)NC2=O)cc1` (stereo unspecified), the Potency entry is “inactive”.

For `CCOC(=O)N1CCN(C(=O)c2cn(CC)c3ccc(S(=O)(=O)N4CCCCC4)cc3c2=O)CC1`, the Potency entry is “inactive”.

In the case of `Cc1nnc(N2CCCC(C(=O)NCCN(C)C)C2)c2nn(-c3ccccc3)c(C)c12` (stereo unspecified), the Potency is 44.7 µM (active).

For `COc1cccc(C2CN(c3ccc(F)cc3F)N=C2c2cccs2)c1OC` (stereo unspecified), the Potency entry is “inactive”.

As for `Cc1cc(=O)n2nc(N3CCCC3C(=O)Nc3ccc(C(C)C)cc3)sc2n1` (stereo unspecified), the Potency result is “inactive”.
